About 21,000 targets were measured; listed, in parts, are those with the largest changes and a random draw of the rest.
Compound: Cc1cc(ccc1-c1ccccc1)C(=O)N1CCCN(CC1)C(=O)CCl [compound 10]
Assay: probe-labelled cysteine peptide fold change vs DMSO (competition) (log2 fold change); higher = less target engagement (more negative = stronger competition)
Conditions: THP-1, incubation time: 4 h
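Note: competitive profiling in live THP-1 cells: cysteine peptides tagged with an iodoacetamide desthiobiotin (IA-DTB) probe, intensity after compound treatment relative to DMSO-treated cells.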

Chain of UniProt Q9NPG3 (Q9NPG3 whole entry, looked up): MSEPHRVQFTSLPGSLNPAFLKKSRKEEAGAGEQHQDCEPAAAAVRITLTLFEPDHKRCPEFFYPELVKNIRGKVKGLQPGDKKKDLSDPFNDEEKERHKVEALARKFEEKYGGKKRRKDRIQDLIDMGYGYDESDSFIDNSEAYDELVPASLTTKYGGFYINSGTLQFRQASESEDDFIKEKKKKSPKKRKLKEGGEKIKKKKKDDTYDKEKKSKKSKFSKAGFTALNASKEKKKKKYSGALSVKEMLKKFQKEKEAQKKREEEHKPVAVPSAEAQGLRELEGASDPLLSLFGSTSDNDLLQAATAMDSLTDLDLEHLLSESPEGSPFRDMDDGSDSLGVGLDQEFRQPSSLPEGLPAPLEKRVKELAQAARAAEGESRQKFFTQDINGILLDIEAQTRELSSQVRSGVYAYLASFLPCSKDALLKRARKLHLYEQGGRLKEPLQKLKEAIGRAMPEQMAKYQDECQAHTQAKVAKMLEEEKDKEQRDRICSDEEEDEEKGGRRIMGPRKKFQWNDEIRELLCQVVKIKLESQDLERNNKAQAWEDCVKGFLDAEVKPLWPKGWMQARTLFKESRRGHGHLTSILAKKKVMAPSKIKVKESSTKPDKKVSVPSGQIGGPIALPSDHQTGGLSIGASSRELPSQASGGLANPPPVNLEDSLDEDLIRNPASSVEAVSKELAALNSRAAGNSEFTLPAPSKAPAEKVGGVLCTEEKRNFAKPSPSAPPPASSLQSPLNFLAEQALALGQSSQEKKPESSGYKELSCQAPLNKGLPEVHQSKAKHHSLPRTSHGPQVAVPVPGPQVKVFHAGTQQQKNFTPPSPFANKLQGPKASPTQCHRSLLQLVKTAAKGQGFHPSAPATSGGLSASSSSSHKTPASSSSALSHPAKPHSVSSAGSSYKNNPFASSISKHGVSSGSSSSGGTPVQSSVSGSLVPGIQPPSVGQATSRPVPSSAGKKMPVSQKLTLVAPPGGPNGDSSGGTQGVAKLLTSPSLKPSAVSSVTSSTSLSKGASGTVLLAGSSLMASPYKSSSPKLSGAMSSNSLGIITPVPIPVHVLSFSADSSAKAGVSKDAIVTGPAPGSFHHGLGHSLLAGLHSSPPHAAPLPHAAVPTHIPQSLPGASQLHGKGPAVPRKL
Chain of UniProt P08670 (P08670 whole entry, looked up): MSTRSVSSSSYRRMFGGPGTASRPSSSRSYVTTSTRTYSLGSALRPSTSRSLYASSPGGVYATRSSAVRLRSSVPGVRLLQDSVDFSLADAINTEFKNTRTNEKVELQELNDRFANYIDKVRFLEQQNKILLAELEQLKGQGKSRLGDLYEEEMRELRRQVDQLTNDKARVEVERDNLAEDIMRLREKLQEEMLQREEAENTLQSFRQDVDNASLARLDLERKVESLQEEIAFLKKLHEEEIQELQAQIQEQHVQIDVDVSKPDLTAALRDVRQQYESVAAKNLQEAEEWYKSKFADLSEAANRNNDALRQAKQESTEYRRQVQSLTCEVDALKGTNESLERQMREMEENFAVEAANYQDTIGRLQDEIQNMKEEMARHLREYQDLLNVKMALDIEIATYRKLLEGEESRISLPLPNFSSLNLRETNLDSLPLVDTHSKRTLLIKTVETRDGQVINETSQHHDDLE
Chain of UniProt P40818 (P40818 whole entry, looked up): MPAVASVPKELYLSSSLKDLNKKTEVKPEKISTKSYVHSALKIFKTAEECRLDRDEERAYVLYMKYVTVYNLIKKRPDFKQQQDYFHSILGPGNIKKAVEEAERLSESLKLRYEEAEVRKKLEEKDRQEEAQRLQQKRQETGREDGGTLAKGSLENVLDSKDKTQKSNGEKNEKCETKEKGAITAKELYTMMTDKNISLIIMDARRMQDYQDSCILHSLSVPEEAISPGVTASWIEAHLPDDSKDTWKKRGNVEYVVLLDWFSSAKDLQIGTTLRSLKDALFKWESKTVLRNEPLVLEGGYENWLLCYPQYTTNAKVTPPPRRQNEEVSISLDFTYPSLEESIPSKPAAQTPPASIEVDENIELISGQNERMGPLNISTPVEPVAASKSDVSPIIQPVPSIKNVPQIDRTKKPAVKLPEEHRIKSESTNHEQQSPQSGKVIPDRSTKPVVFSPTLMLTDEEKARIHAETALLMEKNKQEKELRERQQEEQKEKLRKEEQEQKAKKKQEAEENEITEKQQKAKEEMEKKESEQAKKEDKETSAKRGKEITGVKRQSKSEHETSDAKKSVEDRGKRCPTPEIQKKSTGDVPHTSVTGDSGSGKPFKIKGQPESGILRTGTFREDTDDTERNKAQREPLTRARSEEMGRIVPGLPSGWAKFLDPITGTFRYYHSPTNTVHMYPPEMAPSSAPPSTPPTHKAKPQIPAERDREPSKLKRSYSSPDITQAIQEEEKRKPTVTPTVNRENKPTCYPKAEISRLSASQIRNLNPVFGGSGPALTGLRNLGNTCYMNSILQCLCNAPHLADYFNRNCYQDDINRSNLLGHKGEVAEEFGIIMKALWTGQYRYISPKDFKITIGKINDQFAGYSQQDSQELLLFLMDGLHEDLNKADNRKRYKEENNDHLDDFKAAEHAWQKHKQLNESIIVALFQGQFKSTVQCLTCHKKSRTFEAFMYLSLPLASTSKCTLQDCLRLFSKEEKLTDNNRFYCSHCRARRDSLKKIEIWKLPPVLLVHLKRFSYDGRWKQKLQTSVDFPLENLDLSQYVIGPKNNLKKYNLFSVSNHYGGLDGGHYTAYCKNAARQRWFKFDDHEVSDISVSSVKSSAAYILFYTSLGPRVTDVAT
Chain of UniProt Q96AE7 (Q96AE7 whole entry, looked up): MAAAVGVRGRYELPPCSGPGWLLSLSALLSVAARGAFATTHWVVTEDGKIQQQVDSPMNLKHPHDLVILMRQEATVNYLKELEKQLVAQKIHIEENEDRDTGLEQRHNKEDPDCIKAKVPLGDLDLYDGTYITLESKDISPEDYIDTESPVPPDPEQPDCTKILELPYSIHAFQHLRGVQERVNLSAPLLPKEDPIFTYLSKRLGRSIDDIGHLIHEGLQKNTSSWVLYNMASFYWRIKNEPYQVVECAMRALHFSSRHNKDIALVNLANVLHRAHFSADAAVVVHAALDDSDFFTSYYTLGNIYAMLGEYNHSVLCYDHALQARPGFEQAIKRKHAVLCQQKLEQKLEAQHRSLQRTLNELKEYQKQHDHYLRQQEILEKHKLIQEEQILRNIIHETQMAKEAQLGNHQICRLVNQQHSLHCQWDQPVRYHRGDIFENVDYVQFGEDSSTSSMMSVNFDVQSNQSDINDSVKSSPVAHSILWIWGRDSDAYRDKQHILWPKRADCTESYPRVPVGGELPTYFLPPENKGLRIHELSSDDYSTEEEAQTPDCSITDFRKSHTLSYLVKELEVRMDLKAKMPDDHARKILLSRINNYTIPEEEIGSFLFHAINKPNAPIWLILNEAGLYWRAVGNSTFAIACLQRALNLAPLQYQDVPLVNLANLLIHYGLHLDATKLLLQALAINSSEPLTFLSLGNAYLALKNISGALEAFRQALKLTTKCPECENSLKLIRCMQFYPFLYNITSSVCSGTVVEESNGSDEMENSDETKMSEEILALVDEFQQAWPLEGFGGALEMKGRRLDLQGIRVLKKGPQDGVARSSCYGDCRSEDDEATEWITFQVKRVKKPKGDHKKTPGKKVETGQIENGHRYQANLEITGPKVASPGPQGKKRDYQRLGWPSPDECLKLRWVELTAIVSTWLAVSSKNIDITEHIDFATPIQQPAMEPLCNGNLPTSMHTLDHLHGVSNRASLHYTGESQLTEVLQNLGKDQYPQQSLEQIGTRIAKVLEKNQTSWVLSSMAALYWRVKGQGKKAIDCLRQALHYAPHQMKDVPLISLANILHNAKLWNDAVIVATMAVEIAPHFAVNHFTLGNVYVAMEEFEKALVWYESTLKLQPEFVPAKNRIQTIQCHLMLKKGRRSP
Chain of UniProt Q9Y3C8 (Q9Y3C8 whole entry, looked up): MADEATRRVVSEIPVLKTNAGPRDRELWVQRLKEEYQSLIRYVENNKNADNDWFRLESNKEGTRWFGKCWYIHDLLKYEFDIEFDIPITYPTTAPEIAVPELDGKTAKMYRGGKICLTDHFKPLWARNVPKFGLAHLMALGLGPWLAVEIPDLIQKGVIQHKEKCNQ
Chain of UniProt Q86W33 (Q86W33 whole entry, looked up): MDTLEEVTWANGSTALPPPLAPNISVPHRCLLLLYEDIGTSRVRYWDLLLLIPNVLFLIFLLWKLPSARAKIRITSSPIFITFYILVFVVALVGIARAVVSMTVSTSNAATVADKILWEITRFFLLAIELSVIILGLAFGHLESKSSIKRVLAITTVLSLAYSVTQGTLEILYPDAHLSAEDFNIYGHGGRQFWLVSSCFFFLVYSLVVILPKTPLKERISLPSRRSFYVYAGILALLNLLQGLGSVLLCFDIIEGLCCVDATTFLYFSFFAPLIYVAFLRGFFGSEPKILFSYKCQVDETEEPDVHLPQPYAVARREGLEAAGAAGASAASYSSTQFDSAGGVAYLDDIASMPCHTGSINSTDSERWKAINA
Chain of UniProt O94888 (O94888 whole entry, looked up): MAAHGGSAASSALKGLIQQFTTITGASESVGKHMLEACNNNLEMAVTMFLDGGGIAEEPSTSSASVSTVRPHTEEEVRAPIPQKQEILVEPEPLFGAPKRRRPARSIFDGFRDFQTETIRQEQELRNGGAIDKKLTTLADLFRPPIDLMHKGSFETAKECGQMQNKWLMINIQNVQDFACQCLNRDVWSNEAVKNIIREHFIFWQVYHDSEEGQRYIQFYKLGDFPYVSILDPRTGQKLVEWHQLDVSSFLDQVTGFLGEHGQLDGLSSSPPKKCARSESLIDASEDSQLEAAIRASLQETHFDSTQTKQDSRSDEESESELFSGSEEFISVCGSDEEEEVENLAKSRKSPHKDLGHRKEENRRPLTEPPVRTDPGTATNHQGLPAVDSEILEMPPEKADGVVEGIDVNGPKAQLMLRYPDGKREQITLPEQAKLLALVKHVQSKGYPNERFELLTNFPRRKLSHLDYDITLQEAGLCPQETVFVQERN
Chain of UniProt O75865 (O75865 whole entry): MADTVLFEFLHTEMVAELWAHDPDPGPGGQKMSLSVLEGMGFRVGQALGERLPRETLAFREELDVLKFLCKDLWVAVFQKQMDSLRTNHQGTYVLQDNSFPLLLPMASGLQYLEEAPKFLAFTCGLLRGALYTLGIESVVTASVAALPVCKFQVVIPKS

| Target | probe-labelled cysteine peptide fold change (10 µM) | probe-labelled cysteine peptide fold change (50 µM) |
| --- | --- | --- |
| USP19_O94966_1169_EEQLPSYDLYAVINHYGGMIGGHYTACAR (UniProt O94966) | -0.00515 | 0.0872 |
| TRIM28_Q13263_221+229_HEPLVLFCESCDTLTCR (UniProt Q13263) | -0.0841 | -0.368 |
| TSPYL1_Q9H0U9_375_NQDLICSFFTWFSDHSLPESDK (UniProt Q9H0U9) | 0.781 | 1.06 |
| UCK2_Q9BZX2_197_PAFEEFCLPTK (UniProt Q9BZX2) | -0.0609 | 0.255 |
| TYK2_P29597_736_NLVHGNVCGR (UniProt P29597) | -0.00731 | -0.24 |
| TXNIP_Q9H3M7_170_VSCMFIPDGR (UniProt Q9H3M7) | 0.0303 | -1.26 |
| USP48_Q86UV5_652+658_KEEEELNFNEDILCPHGELCISENERR (UniProt Q86UV5) | -0.493 | -1.42 |
| UBA7_P41226_829_CQNYGIPPVNR (UniProt P41226) | -0.03 | 0.153 |
| UGGT1_Q9NYU2_1475+1479_SLPQEWLWCETWCDDASK (UniProt Q9NYU2) | -0.291 | -0.0794 |
| USP8_P40818_809_NCYQDDINR (UniProt P40818) | -0.199 | -1.27 |
| UBR7_Q8N806_155+158_RPYPDPEDEIPDEMIQCVVCEDWFHGR (UniProt Q8N806) | -0.195 | -1.14 |
| UBR1_Q8IWV7_1603_NSLIELPDDYSCLLNQASHFR (UniProt Q8IWV7) | -0.114 | -0.631 |
| TRIM5_Q9C035_95_VDHCAR (UniProt Q9C035) | -0.107 | -0.113 |
| UBE3D_Q7Z6J8_52_TPEGCTEIQLPAEVR (UniProt Q7Z6J8) | 0.0793 | 0.147 |
| TSTA3_Q13630_116_VVSCLSTCIFPDK (UniProt Q13630) | -0.0711 | -1.67 |
| TTLL12_Q14166_361_PGVLLNQFPCENLLTVK (UniProt Q14166) | -0.00778 | -0.111 |
| TXNIP_Q9H3M7_170_KVSCMFIPDGR (UniProt Q9H3M7) | 0.205 | -1.47 |
| VAPA_Q9P0L0_179_KLMEECK (UniProt Q9P0L0) | -0.0535 | -0.275 |
| USP13_Q92995_231_ENLWLNLTDGSVLCGK (UniProt Q92995) | 0.0774 | 0.113 |
| TXN2_Q99757_90+93_VVNSETPVVVDFHAQWCGPCK (UniProt Q99757) | -1.92 | -2.07 |
| UBA7_P41226_68_NLVLMGVGSLTLHDPHPTCWSDLAAQFLLSEQDLER (UniProt P41226) | 0.0506 | 0.33 |
| TRMT2A_Q8IZ69_463_VIGVELCPEAVEDAR (UniProt Q8IZ69) | -0.181 | -1.16 |
| UBA1_P22314_711_SLVLQRPQTWADCVTWACHHWHTQYSNNIR (UniProt P22314) | -0.12 | 0.238 |
| UROD_P06132_308_TVTLQGNLDPCALYASEEEIGQLVK (UniProt P06132) | -0.0737 | 0.0622 |
| VCPIP1_Q96JH7_219_SQECLIPVHVDGDGHCLVHAVSR (UniProt Q96JH7) | -2.4 | < -5 |
| TTC17_Q96AE7_725_CPECENSLK (UniProt Q96AE7) | 0.113 | 0.453 |

| Target | probe-labelled cysteine peptide fold change (10 µM) | probe-labelled cysteine peptide fold change (50 µM) |
| --- | --- | --- |
| VPS41_P49754_638_DSTHCPLEK (UniProt P49754) | -0.172 | -0.152 |
| UBE2T_Q9NPD8_24_ELHMLATEPPPGITCWQDK (UniProt Q9NPD8) | -0.209 | -0.165 |
| UQCRC2_P22695_192_NALANPLYCPDYR (UniProt P22695) | 0.015 | 0.158 |
| TSPAN2_O60636_164_ESSEQVQPTCPK (UniProt O60636) | -0.411 | -0.422 |
| UBAP2_Q5T6F2_71_NQDECIVALHDCNGDVNK (UniProt Q5T6F2) | 0.0613 | -0.0464 |
| TRIM28_Q13263_717_VLLALFCHEPCR (UniProt Q13263) | 0.00318 | 0.0176 |
| TXNDC9_O14530_94_ESENVVCHFYR (UniProt O14530) | -0.0612 | -0.0184 |
| TRIM25_Q14258_506_FTYCSQVLGLHCYK (UniProt Q14258) | -1.09 | -4.87 |
| TXNDC5_Q8NBS9_353_FYAPWCGHCK (UniProt Q8NBS9) | -0.372 | -1.61 |
| USP14_P54578_257_CTESEEEEVTK (UniProt P54578) | -0.254 | -0.167 |
| USP11_P51784_894_DGHYTTFACNK (UniProt P51784) | -0.051 | -0.393 |
| TRIM25_Q14258_498_FTYCSQVLGLHCYK (UniProt Q14258) | -1.23 | -2.92 |
| TRRAP_Q9Y4A5_2513_STPIGTSCQGAMLPSITNVINLADSHDR (UniProt Q9Y4A5) | 0.223 | 0.295 |
| UFC1_Q9Y3C8_116_ICLTDHFKPLWAR (UniProt Q9Y3C8) | -0.183 | -1.26 |
| TPX2_Q9ULW0_301_GCTIVK (UniProt Q9ULW0) | 0.583 | 0.294 |
| UBN1_Q9NPG3_711_VGGVLCTEEK (UniProt Q9NPG3) | -0.0763 | 0.0664 |
| USP10_Q14694_456_VQRPCTSTPMIDSFVR (UniProt Q14694) | -0.0395 | -0.00663 |
| USP48_Q86UV5_145_DYEPQTICEHLQYLFALLQNSNRR (UniProt Q86UV5) | 0.119 | 0.166 |
| UBR2_Q8IWV8_1717_GNPLHLCK (UniProt Q8IWV8) | -0.263 | -1.31 |
| UBR4_Q5T4S7_2554_AVQCLNTSSK (UniProt Q5T4S7) | -0.27 | -0.543 |
| UBR7_Q8N806_99+101_CDCGNSK (UniProt Q8N806) | -0.364 | -1.41 |
| TRAPPC6A_O75865_124_FLAFTCGLLR (UniProt O75865) | 0.203 | 0.608 |
| TPRKB_Q9Y3C4_167_LSSQEESIGTLLDAIICR (UniProt Q9Y3C4) | 0.0132 | -0.163 |
| TXNRD2_Q9NNW7_279_GCAPSR (UniProt Q9NNW7) | 0.0601 | 1.36 |
| VLDLR_P98155_251_CPASEIQCGSGECIHK (UniProt P98155) | -0.12 | -0.248 |
| UBR4_Q5T4S7_4890_KQQGYSTVSHFNIVHYDCHLAAVR (UniProt Q5T4S7) | 0.0563 | -0.151 |

| Target | probe-labelled cysteine peptide fold change (10 µM) | probe-labelled cysteine peptide fold change (50 µM) |
| --- | --- | --- |
| VRK3_Q8IV63_418_FVDKPGPFVGPCGHWIRPSETLQK (UniProt Q8IV63) | -0.347 | -1.2 |
| TRIM33_Q9UPN9_582_GNMNCGAFQAHQMR (UniProt Q9UPN9) | -0.217 | -0.598 |
| UBE2G2_P60604_75_FTCEMFHPNIYPDGR (UniProt P60604) | -0.0589 | -0.214 |
| TRAPPC11_Q7Z392_615_ADCPHPIR (UniProt Q7Z392) | 0.126 | 0.142 |
| USP15_Q9Y4E8_633+634_ISTETEETEGSLHCCK (UniProt Q9Y4E8) | -0.567 | -1.51 |
| USP9Y_O00507_674_DGQLWLCAPQAK (UniProt O00507) | -0.00329 | -0.161 |
| UROS_P10746_143_ESSALPLLFPCGNLKR (UniProt P10746) | -0.128 | -0.405 |
| TXNL1_O43396_149_AGCECLNESDEHGFDNCLRK (UniProt O43396) | -0.189 | -0.0731 |
| TTF1_Q15361_445_KTQACLASK (UniProt Q15361) | -0.039 | -0.411 |
| TPRA1_Q86W33_296_CQVDETEEPDVHLPQPYAVAR (UniProt Q86W33) | -0.418 | -1.52 |
| USP16_Q9Y5T5_24_TVPIDDSSETLEPVCR (UniProt Q9Y5T5) | -0.224 | -0.204 |
| USP24_Q9UPU5_995_QLCSPVDNIQIFTNDSLLTVNK (UniProt Q9UPU5) | 0.165 | 0.107 |
| UBXN7_O94888_478_KLSHLDYDITLQEAGLCPQETVFVQER (UniProt O94888) | 0.134 | -0.0436 |
| USP3_Q9Y6I4_385_SFTDLEELDETELYMCHK (UniProt Q9Y6I4) | -0.114 | -0.984 |
| UBR5_O95071_572_VGVLMESVWNMNDSCR (UniProt O95071) | -0.0405 | 0.0537 |
| VCPIP1_Q96JH7_469+472_CLLCGALSELHVPPEWLAPGGK (UniProt Q96JH7) | -0.12 | 0.233 |
| VIM_P08670_328_RQVQSLTCEVDALK (UniProt P08670) | 0.00911 | -0.139 |
| UBR4_Q5T4S7_2222_HTACNEQQR (UniProt Q5T4S7) | -0.245 | -1.12 |
| VPS16_Q9H269_763_SPIGYLPFVEICMK (UniProt Q9H269) | 0.149 | 0.152 |
| VAPA_Q9P0L0_128_CVFEMPNENDK (UniProt Q9P0L0) | -0.217 | -0.121 |
| UBA6_A0AVT1_721_ALQLLHCFPLDIR | 0.0248 | 0.215 |
| TRMT2A_Q8IZ69_270_GGTCAVAAPFDTVHIPEATK (UniProt Q8IZ69) | -0.0935 | -0.357 |
| TRPM4_Q8TD43_759_QSGRPGCCGGR (UniProt Q8TD43) | -0.788 | -2.09 |
| UBR4_Q5T4S7_2619_QLEGDCCSFITQLVNHFWK (UniProt Q5T4S7) | -0.0425 | -0.45 |
| UBR1_Q8IWV7_1101_EVLTCILCQEEQEVK (UniProt Q8IWV7) | -0.162 | 0.733 |
